# In PubChem BioAssay (NCI):
# Compounds without any hit were thinned out: in the full panel of roughly 83,000, 20% have a hit.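 Single-dose data. Exposure time 48 hours. Values below 10 considered active.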 A number with no mark means an inactive call. Calls of active or inactive are those of the source.
# Experiments:
# Assay in all cases: NCI-60 one-dose screen, 48 h (100 = growth as untreated, 0 = no growth, -100 = all killed)
# Details in all cases: 10 µM unless noted
# HCT-15 colon = test system: HCT-15 colon
# HT29 colon = test system: HT29 colon
# SNB-75 CNS = test system: SNB-75 CNS
# SNB-19 CNS = test system: SNB-19 CNS
# U251 CNS = test system: U251 CNS
# PC-3 prostate = test system: PC-3 prostate
# SK-MEL-5 melanoma = test system: SK-MEL-5 melanoma
# UACC-62 melanoma = test system: UACC-62 melanoma
# LOX IMVI melanoma = test system: LOX IMVI melanoma
# SK-MEL-28 melanoma = test system: SK-MEL-28 melanoma
# SK-MEL-2 melanoma = test system: SK-MEL-2 melanoma
# EKVX NSCLC = test system: EKVX NSCLC
# SN12C renal = test system: SN12C renal
# UO-31 renal = test system: UO-31 renal
# TK-10 renal = test system: TK-10 renal
# ACHN renal = test system: ACHN renal
# CAKI-1 renal = test system: CAKI-1 renal
# A498 renal = test system: A498 renal
# CCRF-CEM leukemia = test system: CCRF-CEM leukemia
# MOLT-4 leukemia = test system: MOLT-4 leukemia
SMILES,growth (HCT-15 colon),growth (HT29 colon),growth (SNB-75 CNS),growth (SNB-19 CNS),growth (U251 CNS),growth (PC-3 prostate),growth (SK-MEL-5 melanoma),growth (UACC-62 melanoma),growth (LOX IMVI melanoma),growth (SK-MEL-28 melanoma),growth (SK-MEL-2 melanoma),growth (EKVX NSCLC),growth (SN12C renal),growth (UO-31 renal),growth (TK-10 renal),growth (ACHN renal),growth (CAKI-1 renal),growth (A498 renal),growth (CCRF-CEM leukemia),growth (MOLT-4 leukemia)
CN1C(=O)N(C)C2Nn3c(s/c(=C\c4ccccc4)c3=O)=NC21 (centres undefined),93.1%,106%,71.4%,95.6%,96.2%,101%,101%,90.9%,92.6%,105%,109%,96.5%,95.6%,81.8%,115%,97.8%,82.7%,68%,99.5%,109%
NC1CCN(c2nc(Nc3cccc(C(F)(F)F)c3)c3c(=O)[nH]ccc3n2)CC1,-80% (active),-16.3% (active),-76.8% (active),-14.3% (active),-82.1% (active),19.3%,-96.2% (active),-80.4% (active),-94.2% (active),-85.4% (active),-77.6% (active),4.44% (active),-75.8% (active),-80.8% (active),-26.9% (active),-70% (active),-13.8% (active),93.9%,-18.4% (active),-37.9% (active)
CC(=O)CC(c1cccs1)c1c(-c2ccccc2)[nH]c2ccccc12 (centres undefined),80.7%,98.2%,40.7%,96%,93.8%,77.3%,95.3%,77.9%,81.7%,102%,94.6%,72.6%,93%,71.5%,134%,89.9%,39.4%,84%,92.6%,86.9%
Cc1ccc(-c2nc(N3CCN(CC(=O)Nc4ccc(Cl)cc4)CC3)c3ccccc3n2)cc1,79.9%,80.8%,77.7%,93.1%,92.5%,80.6%,89%,75.9%,97.4%,99.8%,103%,85.4%,90.4%,64.1%,104%,98.3%,85.2%,51.4%,88.9%,62.1%
CC(=O)N1CCN(c2ccc(OCC3CO[C@](Cn4ccnc4)(c4ccc(Cl)cc4Cl)O3)cc2)CC1 (some centres undefined),75%,80.6%,79.6%,97.2%,87.4%,76.5%,14.5%,57.2%,91.6%,106%,86.8%,87.9%,84.2%,53.7%,101%,92.5%,79.6%,86.4%,75.2%,77.4%
Cc1ccc(C(C)C)cc1C(=O)C[n+]1ccccc1,99.7%,88.2%,95%,106%,104%,99.1%,106%,106%,100%,97.3%,107%,99.7%,102%,87.5%,103%,95.6%,99.6%,81.5%,113%,88.4%
COc1cc(C(=O)/C=C/c2c(Cl)nc3sccn23)cc(OC)c1OC,59.4%,67.5%,70.9%,83%,77.4%,70.5%,86.4%,78.7%,63.8%,93.6%,86.1%,90.7%,66.3%,60.4%,106%,86.4%,84.9%,88%,48.7%,74%
CC1Cc2ccccc2N1NC(=O)c1ccc(Cl)c(S(N)(=O)=O)c1 (centres undefined),106%,99.9%,90.4%,102%,100%,88%,101%,99.4%,96.2%,104%,99.4%,108%,96.3%,83.6%,101%,98%,94.5%,114%,95.9%,86.5%
COc1cccc(OC)c1C(=O)N[C@@H]1C(=O)N2[C@@H]1SC(C)(C)[C@@H]2C(=O)O,108%,98.9%,98.9%,107%,106%,86.3%,105%,109%,100%,105%,101%,104%,97.7%,84.9%,106%,98.4%,94.2%,121%,99.8%,94.6%
Cc1nn(-c2ccccc2)c2c1N=c1s/c(=C\c3ccc(C(F)(F)F)cc3)c(=O)n1CN2,70.1%,77.6%,78%,84.4%,73.6%,37.2%,31.1%,59.2%,56.7%,87.2%,47.1%,59.3%,71.4%,43.4%,80%,59.8%,59.9%,63.5%,38.3%,98.8%
COc1cc2cc(Oc3ccc(NC(=O)Nc4ccc(F)c(C(F)(F)F)c4)cc3)c(C)nc2cc1OCCN1CCOCC1,13.6%,8.41% (active),51.6%,25.1%,13.6%,5.95% (active),-37.6% (active),33.9%,12.8%,43.1%,14.8%,16.2%,11.6%,30.1%,35.1%,9.37% (active),25.8%,38.7%,5.44% (active),0.0203% (active)
O=C(CCN1C(=O)/C(=C/c2ccc(O)cc2)SC1=S)Nc1ccc(Cl)cc1,91.2%,108%,90.4%,89.7%,96.5%,88.1%,99.2%,83.3%,97.8%,99.2%,108%,95.8%,91.7%,6.22% (active),108%,84%,92.5%,95%,46.7%,84.7%
CCCCCCn1c(-c2ccc(C(=O)O/N=C(\N)c3ccc(OC)cc3)cc2)nc(-c2ccccc2)c1-c1ccccc1,-41.1% (active),22%,-20.3% (active),32.5%,-42.9% (active),3.94% (active),49.9%,18.1%,-91.6% (active),42.1%,47.3%,-75.6% (active),-70.3% (active),-86.4% (active),-73.6% (active),-91.5% (active),-64.5% (active),4.08% (active),-35% (active),-35.7% (active)
Cc1ccc(-c2nn(C)c(=O)c3noc(-c4ccc(C)cc4)c23)cc1,32.3%,9.47% (active),-21.4% (active),32.9%,27.4%,26.1%,21.5%,38.5%,44.3%,70.5%,9.26% (active),56.5%,44.1%,41.7%,47.4%,43.5%,37.7%,25.6%,18.9%,55.8%
O=C(/C=C/c1cccc2ccccc12)c1ccc(NC(=O)c2ccccc2CN2C(=O)c3ccccc3C2=O)cc1,54.2%,41.7%,61.2%,76.7%,64.5%,74%,87.9%,69.3%,60.9%,96.7%,95.5%,81.4%,80.3%,50.7%,100%,73%,37.9%,88.5%,39.7%,51.2%
O=C(S)CNC(=O)c1ccccc1,112%,99.5%,96.3%,94.9%,95.3%,91.2%,99.7%,106%,98.2%,104%,101%,95.8%,95.6%,76.5%,91.6%,,90.7%,83.5%,89.9%,87.7%
